From PubChem BioAssay (NCATS) come the findings set out here.

A short description of experiment [1]: AP1 Signaling Pathway (AID 357).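 Further: ME-180 reporter cells stimulated with EGF at its EC50 level; on the % scale 0 is the no-effect control and ±100 the full control effect.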 The following applies: ME-180 AP-1-bla reporter, EGF-induced, beta-lactamase ratio, 5 h; at 7.69 µM (top of the series) unless noted. In a few lines: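 Titration-series screen for positive or negative modulators of EC50 EGF-induced signaling in ME-180 cells carrying an AP-1-driven beta-lactamase reporter. After 5 hours at 37 degrees Celsius, CCF4 460nm/530nm emission ratio gave %Activity; AC50 values derived.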

For experiment [2], the target named is Cytochrome P450 1A2 (Homo sapiens) (UniProt P05177). The experiment is described as follows: p450-cyp1a2 (AID 410; calls by dose curve; further: potency means the concentration at half of the fitted maximal effect;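 on activity change, negative = inhibition: -100% = full effect of reference inhibitor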). In a few lines:
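Human CYP1A2 (20nM) demethylated Luciferin-ME at its Km (100uM) in 100mM KPO4. After 10 min compound preincubation, NADPH regeneration ran the reaction 60 min at room temperature. Luciferin was read by luminescence, normalized to 57 uM furafylline.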

Experiment [3] in a line: Stat Signaling Pathway (AID 446).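 Further: ME-180 cervical cancer cells given 40 pM IL-6 alongside compound; SIE-controlled beta-lactamase reporter measured as 460/530 nm FRET emission ratio; on the % scale 0 is the no-effect control and ±100 the full control effect.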 The following applies: ME-180 (cervical carcinoma) SIE beta-lactamase reporter, IL-6 stimulated, 5 h; at 7.69 µM (top of the series) unless noted. In a few lines:
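ME-180 SIE-bla cells; overnight plating; cpd + IL-6 40 pM, 5 h, 37 C; LiveBLAzer 2.5 h RT; 460/530 nm emission ratio. Normalized to 300 pM IL-6 and 125 nM JAK inhibitor controls.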

Experiment [4] has as its target Glucocorticoid receptor (Homo sapiens) (UniProt P04150). The experiment is described as follows: GR-GFP Redistribution (AID 450;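 active means compounds whose dose series gives a full or clear partial fitted curve of increased nuclear translocation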; further: potency means the concentration at half of the fitted maximal effect). The following applies: U2OS GR-GFP nuclear translocation, laser cytometry, 2 h.
The target is the same in experiment [5]. The experiment is described as follows: GR-EFC Redistribution (AID 451; calls by dose curve; further: potency means the concentration at half of the fitted maximal effect). The following applies: CHO-K1 GR-EFC translocation, beta-gal luminescence, 2 h. In a few lines: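 CHO-K1 cells stably expressing nuclear-localized β-gal enzyme acceptor and GR fused C-terminally to the enzyme donor fragment; ligand-driven nuclear translocation restores β-gal by complementation. Compounds titrated up to 46 uM final, 2 h at 37 °C; luminescence read.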

Experiment [6] has as its target Mitogen-activated protein kinase 10 (Mus musculus) (UniProt Q61831). The experiment in a line: JNK3 AlphaScreen Assay (AID 530).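 Further: kinase came from lysate of stimulated human HepG2 cells; signal reports phosphorylation of biotinylated GST-cJun 1-79 at Ser73 with 10 µM ATP; on the % scale 0 is the no-effect control and ±100 the full control effect.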 Summed up:
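JNK3 came from HepG2 lysates pre-activated with IL-1beta and TNF-alpha and phosphorylated biotinylated GST-cJun (1-79) at 10 uM ATP, pH 7.6, room temperature. Compounds were titrated. AlphaScreen signal used anti-phospho-cJun (Ser73) antibody.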
On the technique in general: Alpha assays give light when donor and acceptor beads are brought close together.

Experiment [7] concerns the target 3',5'-cyclic-AMP phosphodiesterase 4B (Homo sapiens) (UniProt Q07343). The experiment in a line: qHTS Assay for Inhibitors of PDE-IV (AID 607; active means well fitted activation curve with a large enough effect in the main read-out, with a control signal flat, not every such curve was filed as active; further: % of control where 0% means no effect). In a few lines: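 ACTOne HEK293 cells carry a modified cAMP-gated CNG channel and express endogenous PDE4; plated 1000 cells/well, compounds up to 22.9 uM final. Membrane-potential dye fluorescence (ex 535/em 590) was read; parental cells received 10 uM forskolin + 100 uM RO 20-1724.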
A general note: In qHTS, concentration-response curves come from the screen itself.

In experiment [8] the target is Cytochrome P450 2C9 (Homo sapiens) (UniProt P11712). The experiment is described as follows: qHTS Assay for Inhibitors and Substrates of Cytochrome P450 2C9 (AID 883; active means well fitted curve in the direction sought with a large enough effect; an effect the other way counts as inactive or inconclusive; further: on the % scale 0 is the no-effect control and ±100 the full control effect; nearly all actives have a fitted effect of over 60% in size). In a few lines:
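Human CYP2C9 (10nM) hydroxylated Luciferin-H (100uM, at its KM) to luciferin in 25mM KPO4. Compound was preincubated 10 min at 37C, then NADPH regeneration started a 60 min reaction at 37C. Luminescence was read after detection reagent, normalized to 57uM sulphaphenazole.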

Experiment [9] concerns the target Cytochrome P450 2D6 (Homo sapiens) (UniProt P10635). The experiment is described as follows: qHTS Assay for Inhibitors and Substrates of Cytochrome P450 2D6 (AID 891; active means well fitted curve in the direction sought with a large enough effect; an effect the other way counts as inactive or inconclusive;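 further: luciferin methyl ether substrate demethylated by CYP2D6 with NADPH regeneration; on the % scale 0 is the no-effect control and ±100 the full control effect; nearly all actives have a fitted effect of over 60% in size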). Summed up:
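Human CYP2D6 (5 nM) with 30 uM Luciferin-ME EGE (at Km) in 100 mM KPO4, compound preincubated 10 min, then NADPH regeneration system for 60 min at room temperature. Luciferin read by luminescence; normalized to 1.43 uM quinidine.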

Experiment [10] has as its target Cytochrome P450 2C19 (Homo sapiens) (UniProt P33261). The experiment is described as follows: qHTS Assay for Inhibitors and Substrates of Cytochrome P450 2C19 (AID 899; active means well fitted curve in the direction sought with a large enough effect; an effect the other way counts as inactive or inconclusive; further: on the % scale 0 is the no-effect control and ±100 the full control effect; nearly all actives have a fitted effect of over 60% in size). In a few lines: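 Human CYP2C19 (5nM) with Luciferin-H EGE at 10uM (its KM) in 50mM KPO4 was preincubated with compound for 10 min at 37C. NADPH regeneration started a 60 min 37C reaction. Luciferin was read by luminescence, normalized to 57uM ketoconazole.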

The nature of experiment [11]: NFAT Signaling Pathway (AID 444).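 Further: carbachol stimulus at about its EC50 of 1 µM final; on the % scale 0 is the no-effect control and ±100 the full control effect.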 The note with it: Jurkat NFAT-bla M1, carbachol, beta-lactamase ratio, 5 h; at 7.69 µM (top of the series) unless noted. In a few lines: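 Jurkat cells carrying an NFAT-driven β-lactamase reporter and co-transfected muscarinic M1 receptor were treated with compound plus carbachol (1 uM final, an EC50 level) for 5 h at 37 °C. CCF4 loading followed for 1 h at RT; 460/530 nm ratio gave %activity.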

Experiment [12] addresses Guanine nucleotide-binding protein G(i) subunit alpha-1 (Homo sapiens) (UniProt P63096). The experiment in a line: qHTS Assay for Inhibitors of RGS12 GoLoco Motif Activity (Green Fluorophore) (AID 879; active means well fitted curve in the direction sought with a large enough effect; an effect the other way counts as inactive or inconclusive;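 further: 0% = labeled peptide with Gαi1 and full inhibition = labeled peptide alone without protein; negative values mean loss of peptide binding seen as reduced polarization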). In a few lines:
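Fluorescence polarization assay: 50 nM Gαi1 with 10 nM FITC-labeled RGS12 GoLoco peptide in 10 mM Tris pH 7.5, 150 mM NaCl, 0.1 mM GDP, 0.05% NP40, 10 min at room temperature with compound.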

The nature of experiment [13]: qHTS Assay for Identification of Small Molecule Agonists for Thrombopoietin (TPO) Signaling Pathway (AID 917; active means well fitted curve in the direction sought with a large enough effect; an effect the other way counts as inactive or inconclusive; further: on the % scale 0 is the no-effect control and ±100 the full control effect). Summed up: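 Murine Ba/F3 cells expressing human TPO receptor and GPIIb-promoter luciferase, IL-3-starved overnight, given compound plus TPO at 26 pM (EC50). After 24 h at 37 C, 5% CO2, luminescence read.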
The target of experiment [14] is Muscarinic acetylcholine receptor M1 (Rattus norvegicus) (UniProt P08482). The experiment is described as follows: qHTS Assay for Antagonists of Acetylcholine Muscarinic M1 Receptor: Measurement of IP-One Response (AID 944; active means well fitted curve in the direction sought with a large enough effect; an effect the other way counts as inactive or inconclusive; further: nearly all actives have a fitted effect of over 75% in size). In a few lines: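 CHO cells expressing rat M1 receptor, recovered overnight, were pre-incubated 10 min with compound, then stimulated 30 min with carbachol at EC80 (200 nM) in LiCl-containing buffer, pH 7.4. IP1 accumulation was read by HTRF (620/665 nm).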

Experiment [15] deals with Pyruvate kinase (Leishmania mexicana) (UniProt Q27686). The experiment in a line: qHTS Validation Assay for Inhibitors of Leishmania Mexicana Pyruvate Kinase (AID 945; active means well fitted curve in the direction sought with a large enough effect; an effect the other way counts as inactive or inconclusive;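 further: 0% = DMSO only neutral control wells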). In a few lines:
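qHTS eight-point titrations against 0.2 nM LmPYK (E451W) in imidazole buffer pH 7.2 with 0.5 mM PEP, 0.1 mM ADP; 1 h, room temperature. Readout: PKLight luminescence, normalized to neutral DMSO wells.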

Experiment [16] concerns the target Pyruvate kinase PKM (Homo sapiens) (UniProt P14618). The experiment in a line: qHTS Assay for Activators of Human Muscle Pyruvate Kinase (AID 954; active means well fitted curve in the direction sought with a large enough effect, not every such curve was filed as active;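 further: 0% = uninhibited enzyme and -100% = no enzyme or full thiadiazolimine inhibition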). In a few lines: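 Luminescence from a luciferase ATP-detection/stop reagent reported PKM2 activity. Reactions contained 0.1 nM purified human enzyme, 0.5 mM PEP, 0.1 mM ADP and 7 mM MgCl2 at pH 7.2, run 1 h at RT.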

Experiment [17] addresses Alpha-galactosidase A (Homo sapiens) (UniProt P06280). The experiment is described as follows: Counterscreen for Glucocerebrosidase Inhibitors: qHTS Assay for Human alpha-Galactosidase at pH 4.5 (AID 992; active means well fitted curve in the direction sought with a large enough effect; an effect the other way counts as inactive or inconclusive; further: 0% is about no effect). Summed up:
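Enzyme at 2 nM final was combined with compound (0.7 nM to 77 uM) and 80 uM 4-methylumbelliferyl alpha-D-galactopyranoside in 50 mM citric acid, 0.005% Tween-20, pH 4.5. After 20 min at room temperature, fluorescence was read (Ex 365/Em 440 nm); AC50 came from Hill fits.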

Experiment [18] concerns the target alpha-glucosidase (Oryza sativa, rice) (UniProt Q653V4). The experiment is described as follows: Counterscreen for Glucocerebrosidase Inhibitors: qHTS Assay for Rice alpha-Glucosidase at pH 5.0 (AID 997; active means well fitted curve in the direction sought with a large enough effect; an effect the other way counts as inactive or inconclusive;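 further: 0% = full activity with enzyme and -100% = basal without enzyme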). Summed up:
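Rice alpha-glucosidase (4 nM final) with 400 uM 4-methylumbelliferyl-alpha-D-glucopyranoside in citrate buffer pH 5.0, 20 min at room temperature, stopped at pH 10; fluorescence 365/440 nm, compounds 0.7 nM–77 uM, AC50 from Hill fits.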
In general terms: Counterscreens check selectivity or assay interference.

The target in experiment [19] is Cytochrome P450 3A4 (Homo sapiens) (UniProt P08684). The experiment in a line: qHTS Assay for Activators of Cytochrome P450 3A4 (AID 885; active means well fitted curve in the direction sought with a large enough effect; an effect the other way counts as inactive or inconclusive; further: nearly all actives have a fitted effect of over 65% in size). In a few lines: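 20nM CYP3A4 + 25uM Luciferin-PPXE (=KM), 200mM KPO4; cpd 10 min RT; NADPH regen, 60 min RT; stop w/ detection buffer, 20 min; luminescence. Normalized to 57 uM ketoconazole.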
Experiment [20] can be described thus: qHTS Assay for Identification of Small Molecule Antagonists for Thrombopoietin (TPO) Signaling Pathway (AID 918; active means well fitted curve in the direction sought with a large enough effect; an effect the other way counts as inactive or inconclusive; further: potency means the concentration at half of the fitted maximal effect; nearly all actives have a fitted effect of over 60% in size). The note with it: TPO-dependent cell signaling reporter, antagonist mode. In a few lines: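 Murine Ba/F3 cells stably expressing human TPO receptor and a Glycoprotein IIb promoter–luciferase reporter were IL-3-starved overnight, treated with compounds plus TPO (26 pM final, its EC50) for 24 hrs at 37 C, then read by luminescence.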

SMILES strings stand for the structures. Unmarked numbers belong to inactive results. Inconclusive results are not listed. The source made the active and inactive calls. Unless noted, the call rests on the fitted dose curve; in most records, active means well fitted curve in either direction with a large enough effect (not every such curve was filed as active); inconclusive means small, poorly fitted or top-dose-only effect, or another doubt; inactive means flat fitted curve, though single readings scatter. Some results are limits rather than exact numbers.

3',5'-cyclic-AMP phosphodiesterase 4B (Homo sapiens), sequence (Q07343 whole entry, looked up): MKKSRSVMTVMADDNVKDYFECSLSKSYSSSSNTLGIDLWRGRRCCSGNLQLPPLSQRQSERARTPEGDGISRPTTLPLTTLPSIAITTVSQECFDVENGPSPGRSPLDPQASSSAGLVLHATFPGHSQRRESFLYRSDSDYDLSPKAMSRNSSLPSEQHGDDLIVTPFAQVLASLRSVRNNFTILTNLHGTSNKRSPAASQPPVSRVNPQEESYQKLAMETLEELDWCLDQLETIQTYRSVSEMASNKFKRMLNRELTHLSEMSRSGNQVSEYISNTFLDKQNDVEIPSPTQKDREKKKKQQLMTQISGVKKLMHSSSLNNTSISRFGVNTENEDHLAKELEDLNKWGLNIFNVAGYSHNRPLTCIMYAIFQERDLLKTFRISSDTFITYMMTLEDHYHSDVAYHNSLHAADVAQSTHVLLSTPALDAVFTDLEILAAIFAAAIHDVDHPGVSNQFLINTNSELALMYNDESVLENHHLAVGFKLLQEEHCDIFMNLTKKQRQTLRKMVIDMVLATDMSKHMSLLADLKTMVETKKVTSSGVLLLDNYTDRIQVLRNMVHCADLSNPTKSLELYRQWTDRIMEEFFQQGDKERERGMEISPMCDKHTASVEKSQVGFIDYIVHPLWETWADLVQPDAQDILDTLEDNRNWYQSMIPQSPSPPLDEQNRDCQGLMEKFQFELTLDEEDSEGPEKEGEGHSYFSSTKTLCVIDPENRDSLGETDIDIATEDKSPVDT
Glucocorticoid receptor (Homo sapiens), sequence (P04150 whole entry, looked up, the tested form may be a part): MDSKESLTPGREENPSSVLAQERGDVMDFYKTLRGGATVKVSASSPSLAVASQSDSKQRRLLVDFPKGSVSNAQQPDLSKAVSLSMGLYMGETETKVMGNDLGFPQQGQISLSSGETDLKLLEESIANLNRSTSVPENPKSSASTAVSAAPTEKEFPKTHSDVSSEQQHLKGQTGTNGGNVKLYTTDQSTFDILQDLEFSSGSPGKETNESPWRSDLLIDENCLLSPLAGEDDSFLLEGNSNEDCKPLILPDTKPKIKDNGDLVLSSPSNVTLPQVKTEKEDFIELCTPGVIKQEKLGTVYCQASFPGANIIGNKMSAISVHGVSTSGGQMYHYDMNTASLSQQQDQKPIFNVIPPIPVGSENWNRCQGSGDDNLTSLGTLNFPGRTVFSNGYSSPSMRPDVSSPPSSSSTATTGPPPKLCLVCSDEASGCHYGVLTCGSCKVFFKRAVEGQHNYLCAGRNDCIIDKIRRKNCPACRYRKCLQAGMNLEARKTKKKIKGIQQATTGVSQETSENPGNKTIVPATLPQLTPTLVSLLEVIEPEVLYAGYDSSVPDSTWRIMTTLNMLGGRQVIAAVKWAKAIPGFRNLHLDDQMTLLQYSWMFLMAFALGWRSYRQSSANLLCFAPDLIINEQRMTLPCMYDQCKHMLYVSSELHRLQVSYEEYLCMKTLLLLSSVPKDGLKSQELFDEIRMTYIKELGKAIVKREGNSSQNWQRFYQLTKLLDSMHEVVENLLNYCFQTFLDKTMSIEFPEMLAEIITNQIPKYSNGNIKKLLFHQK
Cytochrome P450 1A2 (Homo sapiens), sequence (P05177 whole entry, looked up): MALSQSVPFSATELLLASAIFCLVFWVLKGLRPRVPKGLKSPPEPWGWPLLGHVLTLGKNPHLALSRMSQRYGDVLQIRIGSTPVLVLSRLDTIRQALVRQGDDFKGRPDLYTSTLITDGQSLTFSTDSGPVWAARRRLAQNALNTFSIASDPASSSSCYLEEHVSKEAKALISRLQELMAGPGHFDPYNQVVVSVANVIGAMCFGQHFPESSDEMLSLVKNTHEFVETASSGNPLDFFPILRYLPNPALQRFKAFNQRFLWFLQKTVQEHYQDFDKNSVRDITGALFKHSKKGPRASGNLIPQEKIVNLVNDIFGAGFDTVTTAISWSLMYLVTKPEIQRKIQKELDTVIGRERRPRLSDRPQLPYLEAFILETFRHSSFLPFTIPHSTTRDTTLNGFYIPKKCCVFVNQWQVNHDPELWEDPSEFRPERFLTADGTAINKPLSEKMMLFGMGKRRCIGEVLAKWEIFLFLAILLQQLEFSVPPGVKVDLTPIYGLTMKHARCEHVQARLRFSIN
Pyruvate kinase PKM (Homo sapiens), sequence (P14618 whole entry, looked up): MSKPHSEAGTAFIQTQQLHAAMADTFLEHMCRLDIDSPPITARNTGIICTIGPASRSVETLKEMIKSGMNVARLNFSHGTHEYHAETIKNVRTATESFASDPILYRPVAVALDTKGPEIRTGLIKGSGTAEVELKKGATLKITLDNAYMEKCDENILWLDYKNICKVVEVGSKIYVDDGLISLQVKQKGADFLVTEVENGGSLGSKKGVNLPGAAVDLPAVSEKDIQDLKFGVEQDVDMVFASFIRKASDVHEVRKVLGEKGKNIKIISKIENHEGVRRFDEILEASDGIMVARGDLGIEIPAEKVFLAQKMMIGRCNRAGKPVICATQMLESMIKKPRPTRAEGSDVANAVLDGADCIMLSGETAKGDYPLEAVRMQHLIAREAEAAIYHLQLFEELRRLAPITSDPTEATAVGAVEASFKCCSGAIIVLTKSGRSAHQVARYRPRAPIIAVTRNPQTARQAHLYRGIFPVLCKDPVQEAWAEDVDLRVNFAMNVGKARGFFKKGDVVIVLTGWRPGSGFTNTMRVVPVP
Pyruvate kinase (Leishmania mexicana), sequence (Q27686 2-499 E452W): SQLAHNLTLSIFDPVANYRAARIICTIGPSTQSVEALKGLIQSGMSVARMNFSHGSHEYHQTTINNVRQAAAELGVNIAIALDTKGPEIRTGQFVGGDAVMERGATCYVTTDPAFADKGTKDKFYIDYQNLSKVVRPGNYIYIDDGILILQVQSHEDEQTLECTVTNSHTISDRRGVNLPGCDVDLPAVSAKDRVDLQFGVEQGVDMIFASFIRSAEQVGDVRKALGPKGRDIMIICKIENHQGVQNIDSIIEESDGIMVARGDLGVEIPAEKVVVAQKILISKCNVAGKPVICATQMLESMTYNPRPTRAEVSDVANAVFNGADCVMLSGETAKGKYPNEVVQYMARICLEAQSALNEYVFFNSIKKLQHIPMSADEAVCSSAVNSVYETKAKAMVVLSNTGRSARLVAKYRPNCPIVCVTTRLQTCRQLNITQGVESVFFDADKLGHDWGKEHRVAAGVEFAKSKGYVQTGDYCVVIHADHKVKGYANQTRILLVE
Cytochrome P450 2D6 (Homo sapiens), sequence (P10635 whole entry, looked up): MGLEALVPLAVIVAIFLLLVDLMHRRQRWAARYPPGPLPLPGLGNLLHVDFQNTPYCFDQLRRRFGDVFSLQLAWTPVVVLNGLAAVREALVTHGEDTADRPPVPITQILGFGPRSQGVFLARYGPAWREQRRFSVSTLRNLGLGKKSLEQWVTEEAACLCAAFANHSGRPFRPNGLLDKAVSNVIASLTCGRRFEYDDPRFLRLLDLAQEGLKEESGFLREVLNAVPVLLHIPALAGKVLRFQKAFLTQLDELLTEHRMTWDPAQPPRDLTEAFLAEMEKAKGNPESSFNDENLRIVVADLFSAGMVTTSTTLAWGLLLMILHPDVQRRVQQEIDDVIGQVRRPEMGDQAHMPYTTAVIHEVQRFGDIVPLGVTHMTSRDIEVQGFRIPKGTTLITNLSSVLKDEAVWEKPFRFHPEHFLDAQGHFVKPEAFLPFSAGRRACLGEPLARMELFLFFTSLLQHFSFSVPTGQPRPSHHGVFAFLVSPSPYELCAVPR
Alpha-galactosidase A (Homo sapiens), sequence (P06280 whole entry, looked up): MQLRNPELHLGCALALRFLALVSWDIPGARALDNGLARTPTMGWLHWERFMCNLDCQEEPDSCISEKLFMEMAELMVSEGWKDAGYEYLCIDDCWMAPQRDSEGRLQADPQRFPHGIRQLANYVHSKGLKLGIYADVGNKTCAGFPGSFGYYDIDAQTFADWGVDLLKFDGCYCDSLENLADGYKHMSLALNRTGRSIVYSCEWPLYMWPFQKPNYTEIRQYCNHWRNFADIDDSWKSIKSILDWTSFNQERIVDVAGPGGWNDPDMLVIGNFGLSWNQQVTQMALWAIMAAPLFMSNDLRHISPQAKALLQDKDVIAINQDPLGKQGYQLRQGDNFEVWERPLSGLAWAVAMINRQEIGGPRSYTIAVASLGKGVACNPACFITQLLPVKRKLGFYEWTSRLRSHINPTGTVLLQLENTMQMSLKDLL
Cytochrome P450 2C9 (Homo sapiens), sequence (P11712 whole entry, looked up): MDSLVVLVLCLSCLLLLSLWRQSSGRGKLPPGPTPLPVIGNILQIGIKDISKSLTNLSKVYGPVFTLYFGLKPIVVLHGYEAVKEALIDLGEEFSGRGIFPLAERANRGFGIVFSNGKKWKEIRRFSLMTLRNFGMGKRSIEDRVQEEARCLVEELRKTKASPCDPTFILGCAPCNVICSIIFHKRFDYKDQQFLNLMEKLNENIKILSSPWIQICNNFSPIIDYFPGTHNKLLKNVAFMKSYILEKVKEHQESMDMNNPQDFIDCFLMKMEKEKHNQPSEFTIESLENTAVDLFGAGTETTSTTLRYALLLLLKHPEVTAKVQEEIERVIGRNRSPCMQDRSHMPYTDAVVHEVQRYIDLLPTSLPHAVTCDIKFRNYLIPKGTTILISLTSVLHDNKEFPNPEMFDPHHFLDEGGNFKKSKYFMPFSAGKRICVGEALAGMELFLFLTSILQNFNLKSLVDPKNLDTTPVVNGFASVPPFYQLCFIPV
Cytochrome P450 2C19 (Homo sapiens), sequence (P33261 whole entry, looked up): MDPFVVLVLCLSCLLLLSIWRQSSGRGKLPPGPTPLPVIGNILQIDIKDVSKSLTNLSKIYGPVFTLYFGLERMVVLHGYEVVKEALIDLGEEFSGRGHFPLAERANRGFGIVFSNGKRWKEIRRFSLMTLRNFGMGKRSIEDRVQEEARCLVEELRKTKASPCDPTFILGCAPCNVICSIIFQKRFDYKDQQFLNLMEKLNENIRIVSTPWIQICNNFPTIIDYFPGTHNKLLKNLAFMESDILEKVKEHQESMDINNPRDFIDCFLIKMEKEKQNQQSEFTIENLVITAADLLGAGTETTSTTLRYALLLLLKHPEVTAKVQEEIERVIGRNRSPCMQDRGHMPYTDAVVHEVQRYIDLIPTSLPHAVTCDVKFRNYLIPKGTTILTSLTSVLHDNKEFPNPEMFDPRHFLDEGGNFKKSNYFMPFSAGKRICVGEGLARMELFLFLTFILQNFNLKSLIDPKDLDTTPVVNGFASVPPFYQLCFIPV

For the compound `CCNC(=O)[C@@H]1O[C@@H](n2cnc3c(NCc4ccccc4)ncnc32)[C@@H](O)[C@H]1O`, the activity change, negative = inhibition in [1] was -7.35% [at 38 µM]. Further, the Potency entry in [2], in experiment [6], in [7], in experiment [8], in experiment [9] and in [10] was “inactive” throughout. Moreover, the activity, negative = inhibition in experiment [3] is -20.4% [at 38 µM]. For the same compound, the Potency in [4] and in [5] was > 46 µM in each case.

With `CS(=O)(=O)Nc1ccc(Nc2c3ccccc3nc3ccccc23)cc1`, in experiment [1], the activity change, negative = inhibition is 0.883%. Besides, the Potency in [2] was 3.98 µM (active); in [4] it was > 46 µM; in experiment [5], > 9.22 µM. Further, in [3], the activity, negative = inhibition is 25.9%. Further, the Potency result in experiment [6] and in experiment [7] was “inactive” in each case.

With `C/C(=N\[N+](C)(C)C)c1ccc(C)c(C)c1`, the results for the activity change, negative = inhibition in experiment [1] and in experiment [2] were 10% and -16.9% [at 2.29 µM], respectively. The activity, negative = inhibition in experiment [3] was 6.61%. In addition, the results for the Potency in experiment [4] and in experiment [5] were > 46 µM and > 9.22 µM, respectively. The Potency entry in experiment [6] and in [7] was “inactive” throughout.

Consider `O=C(O)CCC/C=C\C[C@H]1[C@@H](/C=C\[C@@H](O)C2Cc3ccccc3C2)[C@H](F)C[C@H]1O`, for which the activity change, negative = inhibition is -14.7% [at 38 µM] in experiment [1] and 14.3% [at 38 µM] in experiment [11]. Further, the activity, negative = inhibition in [3] was 9.41% [at 38 µM]. Moreover, the Potency in experiment [4] and in experiment [5] was > 46 µM throughout. In addition, the Potency result in [6], in [7], in [8], in experiment [9] and in experiment [10] was “inactive” each time.

Turning to `Cc1ccccc1CNc1ncnc2c1ncn2[C@@H]1O[C@@H](CO)[C@H](O)[C@@H]1O`, the activity change, negative = inhibition in experiment [1] is 0.479% [at 38 µM]. Moreover, the Potency result in experiment [2], in experiment [7], in experiment [14] and in experiment [18] was “inactive” each time. In addition, the Potency in experiment [4] and in experiment [5] was > 46 µM in each case. Further, the compound was classed as inactive in experiment [12], in experiment [13], in experiment [15], in experiment [16] and in experiment [17].

As for `C[N+]1(CCC[N+]2(C)C[C@H]3[C@H](C2)[C@H]2C=C[C@@H]3CC2)CCOCC1` (some centres undefined), the activity change, negative = inhibition is 0.978% in [1] and 1.42% in experiment [11]. The Potency result in experiment [2], in experiment [6] and in [7] was “inactive” each time. The Potency in [4] is > 46 µM.

Regarding `CC[C@H](C)[C@@H]1O[C@]2(CC[C@@H]1C)C[C@H]1C[C@H](CC=C(C)[C@@H](O[C@H]3C[C@H](OC)[C@H](O[C@H]4C[C@H](OC)[C@H](O)[C@H](C)O4)[C@H](C)O3)[C@@H](C)C=CC=C3CO[C@@H]4[C@@H](O)C(C)=C[C@H](C(=O)O1)[C@@]34O)O2`, the activity change, negative = inhibition in experiment [1] was -14% [at 38 µM]; in experiment [11], -10.6% [at 38 µM]. Also, the Potency result in experiment [2], in experiment [7], in experiment [19] and in experiment [18] was “inactive” in each case. The Potency in experiment [4] is > 46 µM; in [5], > 46 µM; in experiment [20] it was 12.6 µM (active). In addition, the compound was called inactive in experiment [15], in experiment [16] and in [17].
